Measured values reported in the supplement of paper PMC10849652.
Targets with a hit are over-represented here; the source holds about 8,800 in all. About 0.5% of all pairs of compound and target were hits.

Experiments:
Test in all cases: log2 fold change, soluble protein after heating vs DMSO (PISA); higher = thermal stabilisation; K562 lysate, 10 uM; active = over 0.2 and 3.5 SD of the protein, either way, in both replicates (recomputed)
alvocidib = compound: CN1CC[C@H](c2c(O)cc(O)c3c(=O)cc(-c4ccccc4Cl)oc23)[C@H](O)C1 [alvocidib]
How it was run: (§1)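 Thermal stability, expressed as log-two fold change relative to solvent controls, is given from duplicates. Crude K562 extract in PBS pH 7.4 with 1 mM MgCl2, at 1 mg/mL protein, was treated with 10 μM compound for 30 min and heated in aliquots for 3 min across 48°C-58°C. After pooling, adjustment to 0.5% NP-40 at 4°C and centrifugation at 21,000xg for 90 min, supernatant protein was measured by TMTpro 16plex LC-MS/MS with channel sums equalised.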

alisertib = compound: COc1cc(Nc2ncc3c(n2)-c2ccc(Cl)cc2C(c2c(F)cccc2OC)=NC3)ccc1C(=O)O [alisertib]
How it was run: as §1

[1] = compound: COc1cc2nc(-c3cc(F)ccc3O)nc(N[C@@H]3CNC[C@H]3C(C)(C)O)c2cc1OC
How it was run: as §1

gefitinib = compound: COc1cc2ncnc(Nc3ccc(F)c(Cl)c3)c2cc1OCCCN1CCOCC1 [gefitinib]
How it was run: as §1

lapatinib = compound: CS(=O)(=O)CCNCc1ccc(-c2ccc3ncnc(Nc4ccc(OCc5cccc(F)c5)c(Cl)c4)c3c2)o1 [lapatinib]
How it was run: as §1

pictilisib = compound: CS(=O)(=O)N1CCN(Cc2cc3nc(-c4cccc5[nH]ncc45)nc(N4CCOCC4)c3s2)CC1 [pictilisib]
How it was run: as §1

[2] = compound: C[C@H](C1=CC=C(C=C1)C(=O)NC2=C3C=CNC3=NC=C2)N
How it was run: as §1

gandotinib = compound: Cc1cc(Nc2cc(CN3CCOCC3)c3nc(C)c(Cc4ccc(Cl)cc4F)n3n2)n[nH]1 [gandotinib]
How it was run: as §1

bafetinib = compound: Cc1ccc(NC(=O)c2ccc(CN3CC[C@H](N(C)C)C3)c(C(F)(F)F)c2)cc1Nc1nccc(-c2cncnc2)n1 [bafetinib]
How it was run: as §1

[3] = compound: Cc1cccc(CC(=O)N2CCc3c2ccc(-c2cn(C)c4ncnc(N)c24)c3F)n1
How it was run: as §1

[4] = compound: CNC(=O)C1=CC=CC=C1NC2=NC(=NC=C2Cl)NC3=C(C=C(C=C3)N4CCOCC4)OC
How it was run: as §1

encorafenib = compound: COC(=O)N[C@@H](C)CNc1nccc(-c2cn(C(C)C)nc2-c2cc(Cl)cc(NS(C)(=O)=O)c2F)n1 [encorafenib]
How it was run: as §1

[5] = compound: COC(=O)[C@H](CCSC)NC(=O)C1=C(C=C(C=C1)NC[C@H](CS)N)C2=CC=CC=C2
How it was run: as §1

tozasertib = compound: Cc1cc(Nc2cc(N3CCN(C)CC3)nc(Sc3ccc(NC(=O)C4CC4)cc3)n2)n[nH]1 [tozasertib]
How it was run: as §1

Tubastatin A = compound: CN1CCc2c(c3ccccc3n2Cc2ccc(C(=O)NO)cc2)C1 [Tubastatin A]
How it was run: as §1

crizotinib = compound: C[C@@H](Oc1cc(-c2cnn(C3CCNCC3)c2)cnc1N)c1c(Cl)ccc(F)c1Cl [crizotinib]
How it was run: as §1

doramapimod = compound: Cc1ccc(-n2nc(C(C)(C)C)cc2NC(=O)Nc2ccc(OCCN3CCOCC3)c3ccccc23)cc1 [doramapimod]
How it was run: as §1

[6] = compound: CNc1nc(-c2ccc3c(N)n[nH]c3c2)cc(N2C[C@@H](C(=O)NC3CCCCC3)CC[C@H]2C)n1
How it was run: as §1

duvelisib = compound: C[C@H](Nc1ncnc2nc[nH]c12)c1cc2cccc(Cl)c2c(=O)n1-c1ccccc1 [duvelisib]
How it was run: as §1

defactinib = compound: CNC(=O)c1ccc(Nc2ncc(C(F)(F)F)c(NCc3nccnc3N(C)S(C)(=O)=O)n2)cc1 [defactinib]
How it was run: as §1

Measured: log2 fold change

EPN2 (UniProt I3L356)
inactive: alvocidib -0.108 | alisertib -0.253 | [1] -0.02 | gefitinib 0.321 | lapatinib 0.014 | pictilisib -0.054 | [2] -0.361 | gandotinib 0.081 | bafetinib 0.031 | [3] 0.146

GAPVD1 (UniProt Q14C86)
UniProt Q14C86, sequence (Q14C86 whole entry, looked up): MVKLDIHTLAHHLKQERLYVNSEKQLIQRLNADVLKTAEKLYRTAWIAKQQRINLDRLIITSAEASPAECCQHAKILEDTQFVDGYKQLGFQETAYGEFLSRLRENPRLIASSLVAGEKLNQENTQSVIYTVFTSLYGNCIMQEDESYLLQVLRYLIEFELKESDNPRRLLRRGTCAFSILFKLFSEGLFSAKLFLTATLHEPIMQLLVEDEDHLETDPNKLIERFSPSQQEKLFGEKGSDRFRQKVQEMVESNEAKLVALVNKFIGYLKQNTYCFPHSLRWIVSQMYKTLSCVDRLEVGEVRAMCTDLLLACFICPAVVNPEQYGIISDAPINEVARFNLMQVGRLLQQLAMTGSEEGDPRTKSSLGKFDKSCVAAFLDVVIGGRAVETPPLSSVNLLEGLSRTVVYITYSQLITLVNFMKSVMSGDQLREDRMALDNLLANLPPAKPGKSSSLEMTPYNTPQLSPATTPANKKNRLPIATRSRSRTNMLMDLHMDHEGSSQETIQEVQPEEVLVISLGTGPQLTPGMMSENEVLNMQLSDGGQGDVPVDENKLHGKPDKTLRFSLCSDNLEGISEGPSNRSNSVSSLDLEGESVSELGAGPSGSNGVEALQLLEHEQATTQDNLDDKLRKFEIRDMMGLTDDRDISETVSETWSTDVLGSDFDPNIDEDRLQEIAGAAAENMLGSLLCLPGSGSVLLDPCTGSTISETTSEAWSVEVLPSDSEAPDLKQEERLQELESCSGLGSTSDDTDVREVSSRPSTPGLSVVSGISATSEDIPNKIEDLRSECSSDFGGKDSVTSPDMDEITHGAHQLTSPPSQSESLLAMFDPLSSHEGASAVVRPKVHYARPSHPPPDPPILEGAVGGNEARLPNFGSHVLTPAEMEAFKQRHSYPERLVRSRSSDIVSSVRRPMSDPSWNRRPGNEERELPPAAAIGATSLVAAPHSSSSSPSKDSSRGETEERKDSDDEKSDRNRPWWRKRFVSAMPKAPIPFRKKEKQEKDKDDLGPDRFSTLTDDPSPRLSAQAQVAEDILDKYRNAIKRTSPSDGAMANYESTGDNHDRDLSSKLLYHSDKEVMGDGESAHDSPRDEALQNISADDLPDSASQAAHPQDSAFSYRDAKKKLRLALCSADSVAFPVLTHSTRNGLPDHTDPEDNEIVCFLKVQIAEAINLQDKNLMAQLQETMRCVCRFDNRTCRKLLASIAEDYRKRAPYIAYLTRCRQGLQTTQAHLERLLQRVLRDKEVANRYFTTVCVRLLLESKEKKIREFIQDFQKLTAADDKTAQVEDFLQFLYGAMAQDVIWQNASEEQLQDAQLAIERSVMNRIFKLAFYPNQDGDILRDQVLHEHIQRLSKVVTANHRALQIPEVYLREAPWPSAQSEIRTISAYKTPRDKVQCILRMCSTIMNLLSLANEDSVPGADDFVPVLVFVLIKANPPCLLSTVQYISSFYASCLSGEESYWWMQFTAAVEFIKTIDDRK
inactive: [1] 0.071 | lapatinib 0.03 | pictilisib -0.138 | bafetinib 0.014

DST isoform 3 (UniProt Q03001)
inactive: alvocidib 0.386 | [4] -0.061 | encorafenib 0.008 | [5] -0.004 | pictilisib 0.049 | gandotinib -0.243 | tozasertib -0.056 | bafetinib -0.118 | [3] -0.224
active: [2] 1.39

DYRK1A isoform 2 (UniProt Q13627)
inactive: alvocidib 0.225 | Tubastatin A 0.023 | [4] 0.148 | pictilisib -0.166 | crizotinib -0.071 | [2] -0.171 | gandotinib 0.014 | doramapimod 0.092 | bafetinib 0.145 | [3] 0.034

EID1 (UniProt Q9Y6B2)
active: duvelisib 0.604
inactive: alvocidib -0.061 | Tubastatin A -0.004 | [4] 0.036 | [6] 0.046 | encorafenib -0.057 | [5] 0.072 | alisertib -0.067 | gefitinib 0.022 | [2] -0.02 | gandotinib 0.108 | tozasertib -0.043 | [3] 0.069

GDE1 (UniProt Q9NZC3)
active: [2] 0.842 | gandotinib -0.434 | [3] -0.409
inactive: alvocidib 0.307 | Tubastatin A -0.047 | [4] 0.014 | [6] 0.024 | encorafenib -0.045 | [5] -0.02 | [1] -0.038 | lapatinib -0.016 | pictilisib 0.114 | crizotinib -0.005 | duvelisib 0.049 | tozasertib 0.157 | doramapimod -0.017 | bafetinib -0.041

EIF2B5, A0A3B3ITK8
inactive: alisertib -0.014 | [1] -0.03 | gefitinib -0.08 | lapatinib -0.108

EPS8L2 (UniProt Q9H6S3)
inactive: alvocidib -0.009 | Tubastatin A 0.078 | [4] -0.016 | [6] 0.031 | encorafenib 0.096 | [5] -0.037 | alisertib 0.01 | [1] -0.036 | gefitinib -0.149 | lapatinib 0.044 | pictilisib -0.03 | crizotinib -0.012 | [2] -0.068 | duvelisib -0.086 | gandotinib 0.061 | tozasertib -0.258 | doramapimod -0.046 | bafetinib -0.101 | [3] 0.207

FAT2 (UniProt Q9NYQ8)
inactive: alvocidib -0.214 | Tubastatin A -0.083 | [4] -0.123 | defactinib -0.034 | encorafenib -0.092 | [5] 0.104 | alisertib -0.023 | [1] 0.043 | gefitinib 0.013 | lapatinib -0.027 | pictilisib -0.015 | crizotinib -0.512 | [2] -0.366 | gandotinib 0.182 | tozasertib 0.055 | doramapimod -0.094 | bafetinib -0.244 | [3] 0.407

FAM111A (UniProt Q96PZ2)
inactive: Tubastatin A -0.083 | [4] 0.022 | defactinib 0.053 | [6] -0.119 | encorafenib -0.074 | [5] -0.11 | [1] -0.091 | lapatinib 0.223 | crizotinib -0.01 | duvelisib 0.03 | tozasertib -0.02 | doramapimod -0.163

GIPC3 (UniProt Q8TF64)
inactive: alvocidib -0.108 | Tubastatin A -0.071 | [4] 0.055 | [6] -0.157 | encorafenib 0.028 | [5] 0.05 | alisertib -0.194 | [1] 0.008 | gefitinib 0.073 | lapatinib 0.157 | pictilisib -0.055 | crizotinib -0.103 | [2] -0.033 | duvelisib 0.05 | gandotinib 0.124 | tozasertib -0.097 | doramapimod 0 | bafetinib -0.035 | [3] 0.083

FNDC3A (UniProt Q9Y2H6)
active: [2] -0.808
inactive: alvocidib -0.017 | Tubastatin A -0.237 | [4] 0.014 | alisertib -0.141 | gefitinib -0.214 | crizotinib 0.036 | gandotinib 0.42 | doramapimod 0.143 | [3] 0.126

FMNL2 isoform 3 (UniProt Q96PY5)
inactive: Tubastatin A 0.108 | [4] 0.011 | [6] 0.044 | alisertib 0.073 | [1] 0.119 | gefitinib 0.241 | lapatinib -0.077 | crizotinib -0.17 | duvelisib -0.085 | doramapimod 0.091

EVI5L isoform 2 (UniProt Q96CN4)
UniProt Q96CN4, sequence (Q96CN4 whole entry, looked up): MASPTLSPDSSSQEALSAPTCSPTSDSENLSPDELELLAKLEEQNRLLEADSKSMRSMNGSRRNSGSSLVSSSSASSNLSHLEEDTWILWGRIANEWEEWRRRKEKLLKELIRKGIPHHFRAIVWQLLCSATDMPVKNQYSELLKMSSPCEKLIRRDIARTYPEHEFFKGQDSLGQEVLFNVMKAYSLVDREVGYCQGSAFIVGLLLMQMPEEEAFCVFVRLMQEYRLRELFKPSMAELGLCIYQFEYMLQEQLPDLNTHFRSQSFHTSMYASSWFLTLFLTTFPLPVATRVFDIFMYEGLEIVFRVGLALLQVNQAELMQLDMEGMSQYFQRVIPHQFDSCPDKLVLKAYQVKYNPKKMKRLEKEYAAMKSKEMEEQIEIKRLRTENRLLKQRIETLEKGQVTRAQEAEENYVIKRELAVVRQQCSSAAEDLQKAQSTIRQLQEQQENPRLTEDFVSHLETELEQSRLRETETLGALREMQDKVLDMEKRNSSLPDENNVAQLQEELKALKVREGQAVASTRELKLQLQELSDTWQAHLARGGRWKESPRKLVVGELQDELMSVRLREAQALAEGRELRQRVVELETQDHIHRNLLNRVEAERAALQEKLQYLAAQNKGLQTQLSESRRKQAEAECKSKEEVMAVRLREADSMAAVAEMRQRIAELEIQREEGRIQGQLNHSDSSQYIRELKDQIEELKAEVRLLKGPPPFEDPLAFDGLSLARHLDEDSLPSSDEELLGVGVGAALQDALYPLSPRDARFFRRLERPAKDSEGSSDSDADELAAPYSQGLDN
inactive: alvocidib -0.293 | [2] 0.022 | gandotinib 0.062 | [3] 0.049

EIF3I (UniProt Q5TFK1)
inactive: alvocidib 0.053 | alisertib 0.159 | [1] 0.613 | gefitinib 0.233 | lapatinib -0.063 | [2] 0.137 | gandotinib 0.052 | [3] 0.112

DTL (UniProt Q9NZJ0)
UniProt Q9NZJ0, sequence (Q9NZJ0 whole entry, looked up): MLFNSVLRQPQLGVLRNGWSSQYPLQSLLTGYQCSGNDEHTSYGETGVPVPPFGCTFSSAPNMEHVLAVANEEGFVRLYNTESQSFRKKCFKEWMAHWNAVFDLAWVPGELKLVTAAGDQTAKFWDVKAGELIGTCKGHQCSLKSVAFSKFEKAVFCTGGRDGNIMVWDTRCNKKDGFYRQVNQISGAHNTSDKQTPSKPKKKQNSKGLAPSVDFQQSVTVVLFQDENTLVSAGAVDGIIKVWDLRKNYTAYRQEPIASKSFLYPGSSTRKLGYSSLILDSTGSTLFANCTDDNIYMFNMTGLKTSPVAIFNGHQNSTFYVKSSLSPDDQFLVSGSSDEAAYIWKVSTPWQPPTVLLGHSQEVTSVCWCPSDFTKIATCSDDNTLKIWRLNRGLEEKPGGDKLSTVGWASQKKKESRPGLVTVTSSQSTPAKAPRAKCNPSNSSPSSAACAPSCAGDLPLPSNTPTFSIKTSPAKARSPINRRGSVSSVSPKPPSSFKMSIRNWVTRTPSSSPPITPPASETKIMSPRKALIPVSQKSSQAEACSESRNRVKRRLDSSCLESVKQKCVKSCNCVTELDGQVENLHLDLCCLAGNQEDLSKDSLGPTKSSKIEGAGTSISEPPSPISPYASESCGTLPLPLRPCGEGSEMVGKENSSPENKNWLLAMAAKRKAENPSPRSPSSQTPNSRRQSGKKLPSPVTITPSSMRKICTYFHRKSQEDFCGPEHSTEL
inactive: alvocidib -0.008 | Tubastatin A -0.072 | [4] -0.003 | defactinib 0.071 | [6] -0.092 | alisertib -0.038 | gefitinib 0.043 | pictilisib -0.026 | crizotinib -0.035 | [2] 0.059 | duvelisib 0.174 | gandotinib -0.053 | doramapimod 0.064 | bafetinib -0.099 | [3] 0.006

FAT1 (UniProt Q14517)
inactive: alvocidib -0.14 | Tubastatin A 0.18 | [4] 0 | encorafenib 0.029 | [5] 0.047 | [1] 0.094 | lapatinib -0.129 | crizotinib -0.109 | [2] 0.079 | gandotinib 0.027 | tozasertib -0.139 | doramapimod 0.475 | [3] 0.072

ERG28 (UniProt Q9UKR5)
UniProt Q9UKR5, sequence (Q9UKR5 whole entry, looked up): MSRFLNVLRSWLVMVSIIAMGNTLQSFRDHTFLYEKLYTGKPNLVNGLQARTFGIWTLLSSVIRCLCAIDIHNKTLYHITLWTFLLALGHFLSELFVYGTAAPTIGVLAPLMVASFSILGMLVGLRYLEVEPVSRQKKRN
active: [2] 0.593
inactive: alvocidib 0.304 | [6] -0.037 | encorafenib 0.055 | [5] -0.062 | [1] -0.024 | lapatinib 0.008 | pictilisib 0.049 | duvelisib 0.014 | gandotinib -0.349 | tozasertib -0.11 | bafetinib 0.041 | [3] -0.392

FOXL2 (UniProt P58012)
inactive: Tubastatin A -0.049 | [4] 0.031 | [6] 0.005 | encorafenib 0.079 | [5] 0.138 | [1] 0.015 | lapatinib -0.25 | pictilisib 0.091 | duvelisib 0.094 | tozasertib -0.092
active: bafetinib -0.703

FTSJ1 isoform 2 (UniProt Q9UET6)
inactive: alvocidib 0.015 | defactinib 0.028 | encorafenib -0.027 | [5] 0.047 | [1] -0.016 | lapatinib 0.013 | [2] -0.129 | gandotinib 0.077 | tozasertib -0.175 | [3] 0.079

FOXJ2 (UniProt Q9P0K8)
UniProt Q9P0K8, sequence (Q9P0K8 whole entry, looked up): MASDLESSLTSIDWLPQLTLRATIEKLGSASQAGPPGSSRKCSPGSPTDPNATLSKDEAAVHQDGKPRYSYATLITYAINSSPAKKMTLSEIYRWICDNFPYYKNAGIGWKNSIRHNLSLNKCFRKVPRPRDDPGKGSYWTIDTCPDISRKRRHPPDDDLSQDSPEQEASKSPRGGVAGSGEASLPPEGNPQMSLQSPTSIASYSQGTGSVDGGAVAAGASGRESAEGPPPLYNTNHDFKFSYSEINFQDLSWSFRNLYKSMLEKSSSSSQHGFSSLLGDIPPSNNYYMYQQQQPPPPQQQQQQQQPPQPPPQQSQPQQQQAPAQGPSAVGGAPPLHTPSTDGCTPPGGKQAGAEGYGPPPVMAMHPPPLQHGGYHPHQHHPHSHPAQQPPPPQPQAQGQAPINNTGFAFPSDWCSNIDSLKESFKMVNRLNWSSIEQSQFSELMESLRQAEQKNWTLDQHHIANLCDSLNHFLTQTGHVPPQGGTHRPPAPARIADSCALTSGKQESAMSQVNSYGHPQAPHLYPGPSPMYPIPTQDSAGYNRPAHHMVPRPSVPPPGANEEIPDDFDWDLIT
inactive: alvocidib 0.006 | Tubastatin A -0.114 | [4] 0.021 | [6] 0.053 | encorafenib -0.081 | [5] 0.022 | alisertib -0.308 | gefitinib 0.057 | pictilisib 0.043 | [2] -0.037 | duvelisib 0.039 | gandotinib 0.044 | tozasertib 0.127 | bafetinib -0.224 | [3] 0.056

EHHADH (UniProt Q08426)
inactive: alvocidib 0.013 | Tubastatin A 0.039 | [4] -0.024 | [6] 0.101 | encorafenib 0.035 | [5] -0.426 | alisertib 0.065 | [1] -0.005 | gefitinib 0.012 | lapatinib -0.037 | pictilisib 0.143 | crizotinib -0.001 | [2] 0.016 | duvelisib 0.051 | gandotinib -0.117 | tozasertib 0.045 | doramapimod 0.048 | bafetinib 0.06 | [3] 0

EIF2AK3 (UniProt Q9NZJ5)
UniProt Q9NZJ5, sequence (Q9NZJ5 whole entry, looked up): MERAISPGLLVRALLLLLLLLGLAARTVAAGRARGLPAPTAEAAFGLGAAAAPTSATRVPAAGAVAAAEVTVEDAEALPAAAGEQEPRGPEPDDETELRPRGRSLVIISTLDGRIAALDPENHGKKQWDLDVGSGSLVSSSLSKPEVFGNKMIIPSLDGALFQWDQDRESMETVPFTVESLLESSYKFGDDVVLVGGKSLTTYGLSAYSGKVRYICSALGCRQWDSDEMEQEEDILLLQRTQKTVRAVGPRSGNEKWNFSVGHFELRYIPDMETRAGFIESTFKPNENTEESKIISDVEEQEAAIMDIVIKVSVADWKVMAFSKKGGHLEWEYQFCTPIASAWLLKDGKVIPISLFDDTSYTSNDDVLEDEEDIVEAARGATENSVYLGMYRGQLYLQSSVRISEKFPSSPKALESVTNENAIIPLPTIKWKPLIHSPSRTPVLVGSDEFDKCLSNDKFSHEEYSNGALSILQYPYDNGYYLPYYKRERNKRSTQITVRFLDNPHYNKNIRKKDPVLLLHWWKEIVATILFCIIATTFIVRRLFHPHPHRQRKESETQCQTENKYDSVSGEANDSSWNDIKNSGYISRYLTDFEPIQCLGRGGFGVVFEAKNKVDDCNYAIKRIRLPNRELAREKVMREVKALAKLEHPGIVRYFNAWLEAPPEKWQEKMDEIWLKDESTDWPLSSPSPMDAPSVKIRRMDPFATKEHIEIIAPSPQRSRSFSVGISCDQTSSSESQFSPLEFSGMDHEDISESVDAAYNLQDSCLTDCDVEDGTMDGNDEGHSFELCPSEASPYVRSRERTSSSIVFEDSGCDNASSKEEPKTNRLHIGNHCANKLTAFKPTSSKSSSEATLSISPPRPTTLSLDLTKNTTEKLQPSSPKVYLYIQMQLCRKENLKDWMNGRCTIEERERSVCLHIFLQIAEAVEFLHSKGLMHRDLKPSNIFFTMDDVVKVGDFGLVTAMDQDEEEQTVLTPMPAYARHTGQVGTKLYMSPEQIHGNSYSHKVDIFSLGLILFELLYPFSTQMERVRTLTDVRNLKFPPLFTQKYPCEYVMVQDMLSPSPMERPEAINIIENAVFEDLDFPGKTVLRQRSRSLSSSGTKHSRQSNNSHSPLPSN
active: [3] 1.48
inactive: alvocidib 0.281 | Tubastatin A -0.369 | [4] 0.28 | [6] 0.104 | alisertib -0.128 | [1] -0.197 | gefitinib 0.001 | lapatinib 0.3 | [2] -0.051 | duvelisib -0.122 | gandotinib -0.212

EXO5 (UniProt Q9H790)
active: pictilisib -0.43
inactive: Tubastatin A 0.018 | [4] 0.068 | crizotinib -0.113 | doramapimod 0.061 | bafetinib -0.261

FAM204A (UniProt Q9H8W3)
UniProt Q9H8W3, sequence (Q9H8W3 whole entry, looked up): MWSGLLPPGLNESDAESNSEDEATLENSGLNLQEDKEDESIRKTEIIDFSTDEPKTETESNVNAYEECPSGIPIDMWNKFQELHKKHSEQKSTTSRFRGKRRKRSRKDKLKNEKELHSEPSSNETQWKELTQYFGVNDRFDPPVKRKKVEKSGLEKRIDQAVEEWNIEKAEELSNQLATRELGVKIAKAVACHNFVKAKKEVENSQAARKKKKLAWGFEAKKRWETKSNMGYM
inactive: alvocidib -0.139 | Tubastatin A -0.036 | [4] 0.018 | defactinib 0.146 | crizotinib -0.053 | [2] 0.412 | gandotinib 0.045 | doramapimod 0.154 | [3] -0.077

GC isoform 3 (UniProt P02774)
inactive: alvocidib 0.105 | Tubastatin A 0.087 | defactinib -0.003 | [6] 0.244 | encorafenib -0.018 | [5] -0.049 | crizotinib 0.029 | [2] 0.173 | duvelisib 0.133 | gandotinib -0.025 | tozasertib -0.004 | doramapimod -0.081 | [3] -0.075
